The values that follow come from PubChem BioAssay (NCI).

Among the test systems are HCT-15 colon; HT29 colon; SNB-75 CNS; SNB-19 CNS; U251 CNS; PC-3 prostate; SK-MEL-5 melanoma; LOX IMVI melanoma; SK-MEL-28 melanoma; SK-MEL-2 melanoma; EKVX NSCLC; SN12C renal; UO-31 renal; TK-10 renal; ACHN renal; CAKI-1 renal; CCRF-CEM leukemia; MOLT-4 leukemia; UACC-62 melanoma; A498 renal.
What all share (experiment): NCI-60 one-dose screen, 48 h (100 = growth as untreated, 0 = no growth, -100 = all killed)
Holding throughout (conditions): 10 µM unless noted

Compounds without any hit were thinned out: in the full panel of roughly 83,000, 20% have a hit.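 Cells were grown in 96-well plates and exposed to the test compound at a single concentration for 48 hours; results are reported as percent growth, with values below 10 considered active.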 Values without a mark were called inactive. Calls of active or inactive are those of the source.

In the case of `Cc1ccc(S(=O)(=O)Nc2ccc(Cl)cc2)cc1`, the growth in the test on HCT-15 colon is 107%; in the test with HT29 colon, 112%; with SNB-75 CNS, 82.7%; in the test with SNB-19 CNS, 96.9%; with U251 CNS it was 96.4%; with PC-3 prostate, 87.2%. For the same molecule, the growth with SK-MEL-5 melanoma is 106%; with LOX IMVI melanoma, 95.1%; with SK-MEL-28 melanoma, 97.2%; with SK-MEL-2 melanoma, 135%; in the test with EKVX NSCLC, 90.4%; in the test on SN12C renal it was 94.3%. Besides, the growth in the test with UO-31 renal is 82.1%; with TK-10 renal, 118%; with ACHN renal, 99.8%; with CAKI-1 renal it was 82.3%; in the test with CCRF-CEM leukemia, 95.8%; in the test with MOLT-4 leukemia, 105%.

As to `CC(=O)[C@@H]1CC[C@]2(C(N)=O)CC[C@]3(C)[C@H](CC[C@@H]4[C@@]5(C)CCC(=O)C(C)(C)[C@@H]5CC[C@]43C)[C@@H]12`, the growth was 103% in the test with HCT-15 colon; 95.9% in the test with HT29 colon; 89% in the test on SNB-75 CNS; 102% in the test on SNB-19 CNS; 103% in the test on U251 CNS; 78.5% in the test with PC-3 prostate. Also, the growth with SK-MEL-5 melanoma was 101%; with UACC-62 melanoma, 84.5%; in the test with SK-MEL-28 melanoma, 100%; in the test with SK-MEL-2 melanoma, 100%; with EKVX NSCLC it was 90.1%; in the test with SN12C renal, 102%. Also, the growth is 98.7% in the test on UO-31 renal; 107% in the test on TK-10 renal; 97.1% in the test on ACHN renal; 89.6% with CAKI-1 renal; 99% in the test with CCRF-CEM leukemia; 92.5% with MOLT-4 leukemia.

Regarding `CCN1C(=O)N(CC)C2NC(SC)=NC21` (configuration not stated), the growth in the test with HCT-15 colon is 103%; in the test with HT29 colon, 108%; in the test on SNB-75 CNS, 86%; with SNB-19 CNS, 97.8%; in the test with U251 CNS, 101%; in the test with PC-3 prostate, 99.5%. Further, the growth was 104% in the test on SK-MEL-5 melanoma; 96.2% in the test on UACC-62 melanoma; 97.8% in the test with SK-MEL-28 melanoma; 111% with SK-MEL-2 melanoma; 97.6% with EKVX NSCLC; 95.9% in the test on SN12C renal. Also, the growth was 89.7% with UO-31 renal; 115% in the test with TK-10 renal; 99.8% in the test on ACHN renal; 87.9% with CAKI-1 renal; 90.2% in the test with A498 renal; 102% in the test on MOLT-4 leukemia.

Consider `O=C1Nc2c(ccc(Cl)c2Cl)/C1=C/c1ccc([N+](=O)[O-])cc1`, for which the growth in the test with HCT-15 colon is 89.4%; with HT29 colon it was 99.2%; in the test on SNB-75 CNS, 95.9%; in the test with SNB-19 CNS, 81.3%; with U251 CNS, 92.3%; in the test on PC-3 prostate, 95.3%. The growth in the test with SK-MEL-5 melanoma is 99.6%; in the test on UACC-62 melanoma, 102%; in the test with SK-MEL-28 melanoma, 111%; in the test with SK-MEL-2 melanoma, 99.1%; in the test with EKVX NSCLC it was 84.3%; in the test on SN12C renal, 126%. The growth was 79.7% in the test with UO-31 renal; 103% in the test on TK-10 renal; 87.8% in the test with ACHN renal; 59.6% in the test with CAKI-1 renal; 99.4% with A498 renal; 2.94% (active) with CCRF-CEM leukemia. Besides, in the test on MOLT-4 leukemia, the growth was 96.3%.

Take `Cn1c(COC(=O)NCCn2ccnc2)nc2c(N3CCOCC3)nc(-c3ccccc3)nc21`: the growth in the test on HCT-15 colon is -51.3% (active); in the test on HT29 colon it was -12.1% (active); in the test with SNB-75 CNS it was -89.9% (active); in the test on SNB-19 CNS it was 8.21% (active); in the test on U251 CNS, -61% (active); in the test with PC-3 prostate it was -74.7% (active). Also, the growth in the test on SK-MEL-5 melanoma was -96% (active); in the test with LOX IMVI melanoma it was -88.9% (active); in the test on SK-MEL-28 melanoma, -98.8% (active); with SK-MEL-2 melanoma, -69.6% (active); with EKVX NSCLC, -64.5% (active); in the test with SN12C renal, -90.3% (active). In addition, the growth in the test on UO-31 renal is -100% (active); with TK-10 renal it was -83.3% (active); with ACHN renal, -100% (active); in the test with CAKI-1 renal, -94.2% (active); with A498 renal, -24.2% (active); with CCRF-CEM leukemia, -17.9% (active). In addition, in the test on MOLT-4 leukemia, the growth is -10.3% (active).

With `CCc1c(Nc2ccc(C)cc2)nc(N)[nH]c1=O`, the growth in the test on HCT-15 colon is 103%; with HT29 colon, 100%; in the test with SNB-75 CNS it was 87%; with SNB-19 CNS, 98.9%; with U251 CNS, 101%; in the test with PC-3 prostate, 95.4%. For the same molecule, the growth is 102% in the test on SK-MEL-5 melanoma; 87.2% in the test with UACC-62 melanoma; 101% with SK-MEL-28 melanoma; 98.1% in the test on SK-MEL-2 melanoma; 92.1% in the test with EKVX NSCLC; 92.4% with SN12C renal. The growth is 85.8% with UO-31 renal; 104% in the test with TK-10 renal; 103% in the test on ACHN renal; 91.7% in the test with CAKI-1 renal; 104% in the test on CCRF-CEM leukemia; 101% in the test with MOLT-4 leukemia.

For `CCCCCN1C=C/C(=C\C(=O)N(C)c2cccc3ccccc23)c2ccccc21`, the growth in the test on HCT-15 colon is 101%; in the test on HT29 colon it was 90%; in the test with SNB-75 CNS, 103%; in the test with SNB-19 CNS it was 99.7%; in the test on U251 CNS, 95.8%; with PC-3 prostate, 94.4%. Besides, the growth was 98.3% with SK-MEL-5 melanoma; 97.8% with LOX IMVI melanoma; 107% with SK-MEL-28 melanoma; 109% in the test with SK-MEL-2 melanoma; 89.1% in the test with EKVX NSCLC; 100% in the test on SN12C renal. Further, the growth with UO-31 renal was 82.5%; in the test with TK-10 renal, 105%; in the test with ACHN renal, 104%; in the test with CAKI-1 renal, 89.8%; in the test with CCRF-CEM leukemia, 89.5%; in the test on MOLT-4 leukemia it was 99%.

In the case of `CC(C)(C)CC(C)(C)Nc1c(-c2ccc3c(c2)OCO3)nc2cnccn12`, the growth in the test on HCT-15 colon is 84.1%; in the test on HT29 colon it was 80%; with SNB-75 CNS, 67.5%; in the test on SNB-19 CNS, 90.9%; in the test with U251 CNS it was 95.6%; in the test on PC-3 prostate it was 67%. Also, the growth was 87.7% with SK-MEL-5 melanoma; 94% in the test on LOX IMVI melanoma; 94.3% with SK-MEL-28 melanoma; 95.6% in the test on SK-MEL-2 melanoma; 80.3% with EKVX NSCLC; 92.8% in the test on SN12C renal. In addition, the growth was 63.1% with UO-31 renal; 98.3% with TK-10 renal; 86.5% in the test with ACHN renal; 69.6% in the test with CAKI-1 renal; 75.6% with A498 renal; 89.1% in the test with CCRF-CEM leukemia. Also, the growth in the test on MOLT-4 leukemia is 69.4%.
